These results are taken from ChEMBL document CHEMBL1201862, “PubChem BioAssay data set” (2004).

The target of this experiment is T1, Thyroid hormone receptor beta (Homo sapiens) (UniProt P10828).
T1 sequence (whole entry): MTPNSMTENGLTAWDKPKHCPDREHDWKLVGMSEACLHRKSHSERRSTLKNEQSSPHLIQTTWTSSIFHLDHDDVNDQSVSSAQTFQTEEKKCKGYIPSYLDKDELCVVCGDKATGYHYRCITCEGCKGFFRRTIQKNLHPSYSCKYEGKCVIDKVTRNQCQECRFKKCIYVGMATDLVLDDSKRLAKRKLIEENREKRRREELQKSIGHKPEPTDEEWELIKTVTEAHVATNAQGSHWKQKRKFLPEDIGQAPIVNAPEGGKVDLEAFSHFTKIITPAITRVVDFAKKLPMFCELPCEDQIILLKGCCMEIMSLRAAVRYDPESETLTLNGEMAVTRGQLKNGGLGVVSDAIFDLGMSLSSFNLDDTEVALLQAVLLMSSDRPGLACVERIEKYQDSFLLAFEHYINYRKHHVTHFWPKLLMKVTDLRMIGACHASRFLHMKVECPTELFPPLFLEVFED
Briefly: qHTS Assay for Inhibitors of the Interaction of Thyroid Hormone Receptor and Steroid Receptor Coregulator 2: Probe Summary. [Related pubchem assays (depositor defined):AID1469, AID1479, AID1567, AID1568, AID1570, AID1571, AID1573, AID2444, AID2447, AID2448, AID2449, AID2455, AID2479, AID2487, AID2490, AID2552]. The format is functional. Background: In qHTS, concentration-response curves come from the screen itself.

With `CC1CCN(C(=O)COC(=O)c2ccc(S(C)(=O)=O)c([N+](=O)[O-])c2)CC1`, the Potency is 9800 nM (active).

As to `CCC(OC(=O)c1ccc(S(C)(=O)=O)c([N+](=O)[O-])c1)C(=O)NC1C2CC3CC(C2)CC1C3` (centres undefined), the Potency is 1100 nM (active).

With `CC(OC(=O)c1ccc(S(C)(=O)=O)c([N+](=O)[O-])c1)C(=O)NC1C2CC3CC(C2)CC1C3` (centres undefined), the Potency was 1400 nM (active).

On to `CCCC1CCN(C(=O)COC(=O)c2ccc(S(C)(=O)=O)c([N+](=O)[O-])c2)CC1`, for which the Potency is 3300 nM (active).
